For 94 compounds, inhibition results are on record in PubChem BioAssay AID1619 (SRMLSC, 2009).

Where “and” joins values, the source holds several entries; their conditions need not be identical. Equal values may be shown once. In all, about 220,000 compounds went through this assay and about 830 (0.38%) were called active. Not all results are given here. Measured potencies and affinities stand elsewhere. Values without a mark were called inactive.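 How the source made its calls: active means compound inhibiting the enzyme by more than half at any dose during confirmatory dose-response retesting; inconclusive means strong single-dose inhibitors picked by rank but not retested; inactive means the rest.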

Leucine aminopeptidase (Plasmodium falciparum (isolate 3D7)), sequence (Q8IL11 whole entry, looked up): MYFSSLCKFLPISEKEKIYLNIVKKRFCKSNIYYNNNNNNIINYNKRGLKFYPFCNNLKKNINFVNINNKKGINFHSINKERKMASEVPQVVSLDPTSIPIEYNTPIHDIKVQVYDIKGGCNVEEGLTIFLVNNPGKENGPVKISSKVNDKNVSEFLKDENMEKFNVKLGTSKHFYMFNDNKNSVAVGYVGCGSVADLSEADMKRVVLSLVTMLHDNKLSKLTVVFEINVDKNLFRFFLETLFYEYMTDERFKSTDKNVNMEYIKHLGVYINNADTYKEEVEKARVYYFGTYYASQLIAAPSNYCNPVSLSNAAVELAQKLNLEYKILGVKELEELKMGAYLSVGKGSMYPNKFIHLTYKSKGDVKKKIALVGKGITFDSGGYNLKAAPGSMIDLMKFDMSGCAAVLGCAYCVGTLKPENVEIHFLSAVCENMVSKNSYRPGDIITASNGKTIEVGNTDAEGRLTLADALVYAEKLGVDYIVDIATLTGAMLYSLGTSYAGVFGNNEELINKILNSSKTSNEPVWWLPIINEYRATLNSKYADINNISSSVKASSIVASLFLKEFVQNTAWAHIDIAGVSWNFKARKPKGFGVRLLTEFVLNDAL

This test addresses Leucine aminopeptidase (Plasmodium falciparum (isolate 3D7)) (UniProt Q8IL11). Nature of the test: P. falciparum M17LAP inhibitors, primary screen, biochemical, fluorogenic H-Leu-NHMec substrate, 1536-well (AID 1619).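 Further: plate controls were full reaction with DMSO carrier for no effect and no enzyme background for full effect.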 The following applies: recombinant M17LAP, H-Leu-NHMec fluorogenic kinetic assay; at 30 µM; stronger effect = higher value.
Take `Cn1ncc([N+](=O)[O-])c1C(=O)Nc1nc2ccccc2n1CCN1CCCCC1`: the inhibition is 48.4%.
The same measure for `Cc1ccc(NC(=O)COC(=O)Cc2ccsc2)cc1S(=O)(=O)N(C)C`: 3.8%; for `CCOC(=O)c1cc(=O)n2nc(-c3ccc(C)cc3)nc2s1`: 10.8%; for `CCOC(=O)c1ccc(NC(=O)Cn2nnc(-c3ccccc3F)n2)cc1`: -13.6%.
The same measure for `CC(C)Cn1c(N)c(C(=O)COC(=O)c2cc(F)cc(F)c2)c(=O)n(C)c1=O`: 3.99%; for `CCOc1ccc(C2/C(=C(\O)c3ccc(OC)c(OC)c3)C(=O)C(=O)N2c2cc(C)on2)cc1OC` (centres undefined): 25.9%; for `C=CCn1c(-c2cccc(OCC)c2)n[nH]c1=S`: -4.71%.
The same measure for `CCOc1cccc(-c2cc(C(=O)NN)[nH]n2)c1`: 3.47%; for `Cc1ccc(C(=O)NC2CCCCNC2=O)cc1C` (centres undefined): 4.43%; for `Cc1ccc(Cl)cc1NC(=O)N(C)CCO`: -0.32%.
Take `O=C(Cn1cc(C(=S)N2CCOCC2)c2ccccc21)N1CCOCC1`: the inhibition is 1.74%.
For `O=Cc1cn(CC(=O)N2CCOCC2)c2ccccc12` the value was 13.4%; for `O=C(O)Cn1cc(C(=S)N2CCOCC2)c2ccccc21`, 4.61%; for `O=C(O)Cn1cc(/C=C2/SC(=O)N(CC(=O)N3CCCCCC3)C2=O)c2ccccc21`, 36.6%.
For `O=C(NCc1ccccc1C(F)(F)F)C1CC(c2ccc(C(F)(F)F)cc2)=NO1` (centres undefined) the value was -1.15%.
The same measure for `Cc1ccc(CNC(=O)c2ccc3c(=O)n4c(-c5ccc(C)cc5)csc4nc3c2)cc1`: 4.76%; for `COC(=O)c1c(C)[nH]c(C(=O)NCc2ccco2)c1C`: -0.45%.
As to `CCC(=O)N(Cc1cc(=O)[nH]c2ccccc12)c1cccc(C)c1`, the inhibition is -6.5%.
For `Cc1ccc(-c2cc3nc(-c4ccccc4)cc(N4CCOCC4)n3n2)cc1` the value was -15.5%.
For `O=c1cc(-c2ccc(C3CCCCC3)cc2)[nH][nH]1` the value was 1.14%; for `O=c1[nH]c(-c2ccc(Cl)cc2)cs1`, -0.58%; for `CC(C)Cc1ccc(-c2cc(=O)[nH][nH]2)cc1`, 3.83%.
The same measure for `O=c1cc(-c2ccc(Br)cc2)[nH][nH]1`: 6.69%; for `O=c1c(OC2OC(CO)C(O)C(O)C2O)c(-c2ccc(O)c(O)c2)oc2cc(O)cc(O)c12` (centres undefined): 31%; for `O=c1c(O[C@@H]2O[C@H](CO)[C@H](O)[C@H](O)[C@H]2O)c(-c2ccc(O)c(O)c2)oc2cc(O)cc(O)c12`: -6.93%.
As to `O=C(c1ccc(Br)cc1)N(C1=NCCCCS1)c1ccccc1`, the inhibition is -5.89%.
For `CC(Oc1ccc(NC(=O)c2ccco2)cc1)C(=O)N1c2ccccc2CC1C` (centres undefined) the value was -7.91%; for `CCOC(=O)c1c(N)c2cc([N+](=O)[O-])cnc2n1C`, -0.26%; for `COC(=O)CSc1nnc(-c2ccc(NS(=O)(=O)c3ccccc3)cc2)o1`, 55.1%.
The same measure for `CCc1nnc(NC(=O)CSc2nnc(-c3ccco3)o2)s1`: 4.71%; for `O=C(CSc1nnc(-c2ccc(S(=O)(=O)N3CCCC3)cc2)o1)NCC1CCCO1` (centres undefined): -1.86%.
The same measure for `O=C(NCC1CCCO1)c1ccc(NS(=O)(=O)c2ccccc2)cc1` (centres undefined): -3.12%; for `Cc1cc(NC(=O)Nc2ccc(C)c(C)c2)no1`: 1.89%.
In the case of `O=C1c2cccc3c([N+](=O)[O-])ccc(c23)C(=O)N1CCc1ccccn1`, the inhibition is 3.49%.
The same measure for `Cc1cccc(OCCOC(=O)C2CCN(S(=O)(=O)c3cccs3)CC2)c1`: -6.82%; for `COc1ccc(C(C)NC(=O)c2cccc([N+](=O)[O-])c2)cc1OC` (centres undefined): 1.09%; for `COc1ccc(NC(=S)N/C(=N/S(=O)(=O)c2ccc(C)cc2)c2ccccc2)cc1`: -2.37%.
The same measure for `OC1(c2ccccc2)CCN(Cc2ccccc2)CC1`: 11.4%; for `CCOC(=O)c1cn(Cc2ccccc2)nn1`: -4.7%.
In the case of `Cc1ccc(-n2cc(CN3CCN(C(=O)c4ncn[nH]4)CC3)c(-c3ccc(F)cc3)n2)cc1`, the inhibition was 5.18%.
The same measure for `CCCOc1ccc(N2C(=O)CC(SCCc3nc4ccccc4[nH]3)C2=O)cc1` (centres undefined): 0.77%; for `CCCOc1ccc(N2C(=O)CC(SCc3nc4ccccc4[nH]3)C2=O)cc1` (centres undefined): 9.24%.
The same measure for `COC(=O)c1ccc(N2C(=O)CC(SCCN)C2=O)cc1` (centres undefined): 6.69%; for `CCOc1ccc(N2C(=O)CC(SCC(=O)O)C2=O)cc1` (centres undefined): 11.6%; for `O=c1[nH]c2cccnc2n1-c1cccc([N+](=O)[O-])c1`: -2.76%.
For `Fc1ccc(OCc2nc(-c3cccs3)no2)cc1` the value was -5.15%; for `O=C(Cn1cnc2c(cnn2-c2ccc(Cl)cc2)c1=O)NCC1CCCO1` (centres undefined), 8.72%; for `COc1ccc(C2CC(=O)C=C(NCc3ccc4c(c3)OCO4)C2)cc1` (centres undefined), 8.48%.
Consider `CCN(CC)c1nc(C)c(C(C)=O)cc1C#N`, for which the inhibition was 3.26%.
With `COc1ccccc1N1CCN(S(=O)(=O)Cc2ccccc2Cl)CC1`, the inhibition is 3.75%.
For `COc1ccc(NC(=O)C(c2ccc(C)cc2)N(C)C(=O)c2cnccn2)cc1` (centres undefined) the value was 1.36%; for `C/C(=N\NC(=O)CC1N=C(Cc2ccccc2)NNC1=O)c1ccccc1` (centres undefined), 1.8%.
The same measure for `C/C(=N\NC(=O)CNc1ccccc1)c1ccccc1`: -12.8%.
For `C/C(=N\NC(=O)CCc1c(C)n[nH]c1C)c1ccc([N+](=O)[O-])cc1` the value was 6.88%; for `C/C(=N/NC(=O)CC(=O)N/N=C(\C)c1ccc([N+](=O)[O-])cc1)c1ccc([N+](=O)[O-])cc1`, 9.49%; for `Cc1ccc(S(=O)(=O)/N=C(\N)Nc2nc(C)c3cc(C)c(C)cc3n2)cc1`, 6.15%.
With `O=C(CCSc1ccccc1)Nc1ccc(OCc2ccccc2)cc1`, the inhibition is 3.34%.
For `COc1ccc(-c2nnc(SCC(=O)N/N=C/c3ccccc3C(=O)O)n2-c2ccccc2)cc1` the value was -3.16%.
For `COc1cc(/C=C(/C#N)c2ccc(F)cc2)ccc1OCc1ccc(C(=O)O)o1` the value was 34.9%; for `COC(=O)c1ccc(COc2ccc(/C=C(\C#N)c3nc4ccccc4[nH]3)cc2OC)o1`, -3.19%.
The same measure for `N#C/C(=C/c1ccc(OCc2ccc(C(=O)O)cc2)c(Br)c1)c1cccc(F)c1`: 7.71%; for `COc1cc(/C=C(/C#N)c2nc3ccccc3[nH]2)ccc1OCc1ccc(C(=O)O)o1`: -33.5%.
Regarding `COc1ccc(NC(=O)Cc2c(F)cccc2Cl)c(OC)c1`, the inhibition was -1.9%.
For `COc1ccc(NC(=O)COC(=O)Cc2c(F)cccc2Cl)cc1` the value was 5.4%; for `COC(=O)CSc1nc(NC#N)nc(NC(C)(C)C)n1`, 4.9%.
For `COc1ccc(-c2cc(C)nc(SCc3cccc(C(=O)O)c3)n2)cc1` the value was 38.6%; for `Cn1sc(NC(=O)c2ccccc2Cl)nc1=O`, -13.2%; for `Cc1ccc(C(=O)Nc2nc(=O)n(C(=O)c3ccccc3C)s2)cc1`, 31.9%.
The same measure for `Cn1sc(NC(=O)c2ccc(Cl)cc2)nc1=O`: 0.57%.
As to `Cn1sc(NC(=O)c2cccc(Cl)c2)nc1=O`, the inhibition is 12.3%.
In the case of `Cc1ccc(C(=O)Nc2nc(=O)[nH]s2)cc1`, the inhibition is -1.57% and 13.4%.
For `Cc1ccc(C(=O)Nc2nc(=O)n(C)s2)cc1` the value was 4.51%; for `O=C(Nc1nc2ccccc2s1)c1ccccc1`, 0.27%.
For `O=C(Nc1nc(=O)n(C(=O)c2cccc(C(F)(F)F)c2)s1)c1ccccc1`, the inhibition was 22.5%.
The same measure for `CCN(CC)CCCN1C(=O)CSC1c1ccc2c(c1)OCO2` (centres undefined): 20.1%; for `O=C(NNC(=O)c1ccc(Br)o1)c1ccc(NC(=O)c2ccccc2)cc1`: -6.75%.
Turning to `COCCCN(C(=S)NC(=O)c1ccc(C(C)(C)C)cc1)c1c(N)n(Cc2ccccc2)c(=O)[nH]c1=O`, the inhibition was 16.9%.
Turning to `Cc1ccc(C)c(Cn2c(=O)n(CCCC(=O)NCc3ccco3)c(=O)c3ccccc32)c1`, the inhibition was 10%.
The same measure for `Cc1csc2nc(CCNS(=O)(=O)c3cccs3)cn12`: -4.9%.
For the compound `O=C(NCc1ccccc1)C1=C[C@@H](c2ccc(Br)cc2)C[C@@H](OCc2ccc(CO)cc2)O1`, the inhibition is 7.8%.
`CCCc1[nH]nc2c1C(c1cn[nH]c1-c1ccc(F)cc1)C(C#N)=C(N)O2` (centres undefined): the inhibition was 29.9%.
For `C=CCN(c1ccccc1)S(=O)(=O)c1cc(C(=O)NC2=NCCS2)ccc1Cl` the value was -0.31%; for `CC(C)Oc1cccc(C(=O)C2CCCN(Cc3cccn3-c3cccnc3)C2)c1` (centres undefined), 4.62%; for `O=C(COc1ccc(Br)cc1)Nc1nnc(-c2cccnc2)s1`, -6.24%.
The same measure for `Cc1ccc(C(=O)/C=C/c2c[nH]c3ccccc23)cc1`: 5.88%; for `COCCCNC(=O)c1ccccc1NS(C)(=O)=O`: -1.32%.
For `CCOC(=O)C1CCN(S(=O)(=O)c2cnc[nH]2)CC1` the value was 3.88%; for `CC1CN(C(=S)c2cccc([N+](=O)[O-])c2)CC(C)O1` (centres undefined), 4.78%; for `Cc1nc2ccccc2n1C(=O)c1ccccc1[N+](=O)[O-]`, 7.68%.
As to `CCn1c(SCC(=O)Nc2cccc(C)n2)nnc1-c1ccco1`, the inhibition is 4.98%.
As for `Cc1ccccc1S(=O)(=O)Nc1nc2ccccc2nc1N1CCOCC1`, the inhibition is 16.6%.
Regarding `CC1=C(C(N)=O)C(c2ccccc2)n2nc(-c3cccs3)nc2N1` (centres undefined), the inhibition was -4.69%.
In the case of `O=C(CSc1nnc(CNc2cccc(C(F)(F)F)c2)n1Cc1ccco1)NCc1ccco1`, the inhibition is 7.9%.
`Cc1cc(NC(=O)CSc2nnc(CNc3cccc(C(F)(F)F)c3)n2Cc2ccco2)no1`: the inhibition is 7.47%.

For orientation: inhibition means the change of the read-out against control, counted positive when it falls.
